Growth data for eight compounds are collected here from PubChem BioAssay (NCI).

SMILES strings stand for the structures. This is part of a sample that, as a whole, favours compounds with a hit. Of some 83,000 tested, about 20% had one in any assay.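 Note: values are percent growth. 100 is the growth of untreated cells, values between 100 and 0 indicate rising inhibition; between -100 and 0 indicates cell death.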 A number with no mark means an inactive call. Calls of active or inactive are those of the source. How the source made its calls: active means growth percent below 10; inactive means the rest.

Test systems include NCI-H23 lung; NCI-H226 lung; NCI-H322M lung; HOP-62 NSCLC; NCI-H460 lung; HOP-92 NSCLC; NCI-H522 lung; A549/ATCC NSCLC; 786-0 renal; COLO 205 colon; DU-145 prostate; K-562 leukemia; MALME-3M melanoma; MDA-MB-231 breast; RXF 393 renal; SF-268 CNS; SF-295 CNS; UACC-257 melanoma; M14 melanoma; SF-539 CNS.
Assay in all cases: NCI-60 one-dose screen, 48 h (100 = growth as untreated, 0 = no growth, -100 = all killed)
Common to all, as to details: 10 µM unless noted

Consider `O=C(c1ccccc1O)N1CCCC1`, for which the growth is 99.3% in the assay with NCI-H23 lung; 94.5% in the assay on NCI-H226 lung; 101% in the assay on NCI-H322M lung; 89.7% in the assay on HOP-62 NSCLC; 105% in the assay with NCI-H460 lung; 94.5% in the assay on HOP-92 NSCLC. The growth in the assay on NCI-H522 lung is 76.1%; in the assay with A549/ATCC NSCLC, 74.9%; in the assay with 786-0 renal, 95.9%; in the assay on COLO 205 colon, 103%; with DU-145 prostate, 115%; with K-562 leukemia, 89.1%. Also, the growth is 104% in the assay with MALME-3M melanoma; 105% in the assay with MDA-MB-231 breast; 106% in the assay on RXF 393 renal; 106% in the assay with SF-268 CNS; 96.6% with SF-295 CNS; 80.2% in the assay with UACC-257 melanoma. Moreover, in the assay on M14 melanoma, the growth was 96.4%.

`CCOC(OCC)C(=O)c1ccccc1`: the growth was 127% with NCI-H23 lung; 98.9% with NCI-H226 lung; 100% in the assay on NCI-H322M lung; 98.5% with HOP-62 NSCLC; 99.7% in the assay on NCI-H460 lung; 41.3% in the assay on HOP-92 NSCLC. The growth is 85.2% with NCI-H522 lung; 90.2% in the assay on A549/ATCC NSCLC; 107% in the assay with 786-0 renal; 104% with COLO 205 colon; 106% in the assay on DU-145 prostate; 109% with K-562 leukemia. Besides, the growth in the assay on MALME-3M melanoma was 93.8%; in the assay on MDA-MB-231 breast it was 111%; in the assay with RXF 393 renal it was 109%; in the assay with SF-268 CNS, 99.2%; in the assay on SF-295 CNS it was 113%; in the assay with SF-539 CNS, 88.2%. The results for the growth in the assay on UACC-257 melanoma and in the assay on M14 melanoma were 85.9% and 101%, respectively.

Regarding `S=C(NCc1ccccc1)N1CCC(CCCC2CCN(C(=S)NCc3ccccc3)CC2)CC1`, the growth in the assay on NCI-H23 lung was 90%; in the assay on NCI-H226 lung, 91.4%; in the assay with NCI-H322M lung, 118%; in the assay on HOP-62 NSCLC, 97.2%; in the assay with NCI-H460 lung, 106%; in the assay on HOP-92 NSCLC it was 77.5%. Further, the growth in the assay on NCI-H522 lung was 80.2%; with A549/ATCC NSCLC, 95.5%; in the assay on 786-0 renal it was 101%; in the assay on COLO 205 colon, 110%; with DU-145 prostate it was 105%; with K-562 leukemia it was 69.9%. For the same compound, the growth in the assay on MALME-3M melanoma was 104%; in the assay with MDA-MB-231 breast it was 99.2%; in the assay on RXF 393 renal it was 107%; with SF-268 CNS, 93%; in the assay with SF-295 CNS it was 97.7%; with SF-539 CNS, 99.1%. Besides, the growth in the assay on UACC-257 melanoma and with M14 melanoma was 100% throughout.

Regarding `CCOC(=O)c1ccc(Nc2sc(C(=O)c3ccc(Br)cc3)c(N)c2C#N)cc1`, the growth in the assay on NCI-H23 lung was 45.4%; with NCI-H226 lung it was 56%; in the assay with NCI-H322M lung, 37.9%; with HOP-62 NSCLC it was 24%; in the assay with NCI-H460 lung it was 13.1%; in the assay on HOP-92 NSCLC it was 40.1%. Besides, the growth in the assay on NCI-H522 lung is 8.98% (active); in the assay on A549/ATCC NSCLC, 30.7%; in the assay with 786-0 renal, 22.8%; in the assay with COLO 205 colon it was 11.4%; in the assay with DU-145 prostate, 10.8%; with K-562 leukemia, 12.9%. The growth with MALME-3M melanoma is 31.8%; with MDA-MB-231 breast, 52.9%; in the assay with SF-268 CNS, 33.5%; with SF-295 CNS, -11.1% (active); in the assay with SF-539 CNS it was -1.74% (active); with UACC-257 melanoma, 38.2%. In addition, in the assay on M14 melanoma, the growth was 29.4%.

Consider `O=C1NCC2CCCC1C2` (centres undefined), for which the growth with NCI-H23 lung was 105%; with NCI-H226 lung, 104%; in the assay on NCI-H322M lung it was 96.8%; in the assay on HOP-62 NSCLC it was 115%; with NCI-H460 lung, 120%; in the assay with HOP-92 NSCLC, 130%. For the same compound, the growth in the assay with NCI-H522 lung was 90.3%; with A549/ATCC NSCLC, 97.6%; with 786-0 renal, 99.5%; with COLO 205 colon, 119%; in the assay with DU-145 prostate, 113%; with K-562 leukemia it was 106%. Further, the growth with MALME-3M melanoma was 109%; with MDA-MB-231 breast, 102%; in the assay on RXF 393 renal it was 103%; in the assay on SF-268 CNS, 103%; in the assay with SF-539 CNS, 111%; in the assay on UACC-257 melanoma it was 81.7%. In the assay with M14 melanoma, the growth was 96.7%.

Regarding `CC(C)(C)NCCC(O)c1cc(C(F)(F)F)nc2c(C(F)(F)F)cccc12` (centres undefined), the growth is 95.5% in the assay with NCI-H23 lung; 75.2% in the assay with NCI-H226 lung; 76.2% with NCI-H322M lung; 68.3% with HOP-62 NSCLC; 44.4% in the assay on NCI-H460 lung; 40.2% in the assay on HOP-92 NSCLC. In addition, the growth with NCI-H522 lung is 76.2%; with A549/ATCC NSCLC, 57.5%; in the assay on 786-0 renal it was 80.3%; in the assay with COLO 205 colon, 97.7%; in the assay with DU-145 prostate it was 73.6%; in the assay with K-562 leukemia it was 64.5%. The growth was 102% in the assay on MALME-3M melanoma; 55.1% in the assay on MDA-MB-231 breast; 73.3% in the assay on RXF 393 renal; 71% in the assay on SF-268 CNS; 75.1% with SF-539 CNS; 90.1% in the assay on UACC-257 melanoma. In the assay on M14 melanoma, the growth is 84.6%.

Consider `Nc1nc2nnc(-c3ccccc3)c(-c3ccccc3)n2n1`, for which the growth in the assay with NCI-H23 lung is 97.2%; in the assay with NCI-H226 lung, 88.3%; in the assay with NCI-H322M lung, 110%; with HOP-62 NSCLC, 16.7%; in the assay on NCI-H460 lung, 100%; in the assay on HOP-92 NSCLC, 61.4%. Also, the growth with NCI-H522 lung is 109%; in the assay on A549/ATCC NSCLC it was 101%; in the assay on 786-0 renal, 111%; in the assay on COLO 205 colon, 101%; in the assay with DU-145 prostate it was 98.8%; in the assay on K-562 leukemia it was 96.3%. The growth in the assay with MALME-3M melanoma was 125%; in the assay on MDA-MB-231 breast it was 88.7%; with SF-268 CNS, 103%; with SF-295 CNS, 71%; with SF-539 CNS it was 80.9%; in the assay with UACC-257 melanoma it was 103%. Besides, the growth with M14 melanoma was 127%.

On to `COc1cc2c(c(OC)c1OC)-c1ccc(SC)c(=O)cc1[C@@H](NC1OC(CO)C(O)C(O)C1O)CC2` (some centres undefined), for which the growth in the assay with NCI-H23 lung is 29.9%; in the assay with NCI-H226 lung, 43.4%; in the assay on NCI-H322M lung it was 33%; with HOP-62 NSCLC, 25.9%; with NCI-H460 lung, 3.13% (active); with HOP-92 NSCLC, 77.9%. Besides, the growth in the assay with NCI-H522 lung was -16.8% (active); in the assay with A549/ATCC NSCLC, 10.4%; with 786-0 renal, 19.8%; with COLO 205 colon, -61.5% (active); in the assay with DU-145 prostate, 6.12% (active); with K-562 leukemia it was 4.19% (active). For the same compound, the growth in the assay on MALME-3M melanoma was 54.6%; with MDA-MB-231 breast, 7.41% (active); with SF-268 CNS, 22.7%; in the assay with SF-295 CNS, -35.8% (active); in the assay on SF-539 CNS, 1.24% (active); in the assay on UACC-257 melanoma it was 50.5%. Further, the growth in the assay with M14 melanoma is 11.3%.
